ClpP mod = qHTS Assay for Activators of ClpP. ATP-dependent Clp protease proteolytic subunit (Bacillus subtilis (strain 168)), P80244. purified B. subtilis ClpP, FRET peptide cleavage, 20 min. Potency, µM (doses to about 57.5 µM), without a hit: at the top dose activity change, negative = active. 340,000 tested, 1.9% active; active means well fitted falling curve with a large enough effect; inconclusive means small, poorly fitted or top-dose-only effect; inactive means no such curve, though single readings can be large or run the other way; further: the source files actives as falling curves though it sought activators and does not explain the sign; nearly all actives have a fitted effect of over 65% in size
Target sequence (P80244 whole entry, looked up): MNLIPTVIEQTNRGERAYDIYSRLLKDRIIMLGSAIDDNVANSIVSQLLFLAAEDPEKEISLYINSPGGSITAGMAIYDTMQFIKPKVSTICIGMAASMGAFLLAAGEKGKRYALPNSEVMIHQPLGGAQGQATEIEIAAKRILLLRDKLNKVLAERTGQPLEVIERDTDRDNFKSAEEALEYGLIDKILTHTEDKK
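Purified B. subtilis ClpP, 10 microg/mL final in Tris/HCl pH8 with KCl, BSA, glycerol and Tween-20, cleaved an Abz/nitrotyrosine-quenched decapeptide. Fluorescence (ex 320, em 430) was read at 0 and 20 min at room temperature. Delta was normalized to 5.8 microM ADEP and DMSO/no-enzyme controls.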
PTAP TSG101 blk = blocks PTAP/TSG101 interaction to inhibit HIV-1 budding; Q99816; Fluorescence polarization, FITC-PTAP peptide / Tsg101 binding; Potency, µM (top dose mostly 115 µM), for the others: at the highest dose activity change, negative = inhibition, most hits filed as inhibitors; 340,000 tested, under 10 active; AID 493005; active means well fitted inhibition curve with a large enough effect in the main read-out, with a control signal flat, not every such curve was filed as active; inconclusive means small, poorly fitted or top-dose-only effect, or effect the other way, or a change in a side signal; inactive means no such curve, though single readings can be large or run the other way; further: % of control where 0% means no effect
Target sequence (Q99816 whole entry, looked up): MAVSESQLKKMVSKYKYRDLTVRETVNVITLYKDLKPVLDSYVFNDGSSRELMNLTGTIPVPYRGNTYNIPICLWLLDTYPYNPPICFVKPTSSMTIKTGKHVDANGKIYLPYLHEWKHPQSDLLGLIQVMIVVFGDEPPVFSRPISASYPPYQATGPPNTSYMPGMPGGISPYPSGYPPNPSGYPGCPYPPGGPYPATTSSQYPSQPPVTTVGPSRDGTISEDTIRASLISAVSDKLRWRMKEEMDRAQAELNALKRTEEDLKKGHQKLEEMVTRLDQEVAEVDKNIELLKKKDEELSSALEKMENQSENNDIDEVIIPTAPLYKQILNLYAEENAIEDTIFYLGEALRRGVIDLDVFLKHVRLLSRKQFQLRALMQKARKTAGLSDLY
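FP read-out: FITC-PTAP peptide, 50 nM final, binding Tsg101 binding domain, 10 uM final; 20 min, r.t.; 10 mM HEPES pH 7.5, 0.15 M NaCl, 0.01% Tween 20, 3 mM EDTA, 0.1 mM TCEP.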
Rango dissoc inh = inhibitors of RanGTP-induced Rango-importin beta complex dissociation | Potency, µM (series often up to 46.1 µM), inactives show top-dose activity change, negative = inhibition | 340,000 tested, 0.071% active | Biochemical FRET Rango-importin beta, RanGTP-induced dissociation | AID 540253 | O95149+P62826; further: % of control where 0% means no effect; nearly all actives have a fitted effect of over 45% in size
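Rango FRET biosensor (snurportin-1 IBB flanked by N-terminal EYFP and C-terminal CFP10) at 0.1 uM, with 0.25 uM importin beta in PBS, 1mM DTT, 0.02% Tween-20, 0.1% BSA. 0.6 uM Ran, 2mM GTP and 0.2 uM RCC1 were then added for 45 min at room temperature. Inhibition read as loss of FRET rise.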
ALOX12 inh = inhibitors of human 12S-lipoxygenase ALOX12; AID 1671190; purified 12hLO, xylenol orange hydroperoxide absorbance; P18054; 580,000 tested, 1.1% active; Potency, µM (highest dose often 108 µM), for inactives: top-dose activity change, negative = inhibition, hits mostly inhibitors; active means well fitted curve in the direction sought with a large enough effect; inconclusive means small, poorly fitted or top-dose-only effect, or another doubt; inactive means no such curve, though single readings can be large; an effect the other way counts as inactive or inconclusive; further: on the % scale 0 is the no-effect control and ±100 the full control effect
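Hydroperoxide product was detected by ferrous iron/xylenol orange as the 573 to 405 nm absorbance ratio. Arachidonic acid at 40 uM (final) was turned over for 30 min at room temperature by 150 nM human 12hLO, pH 7.0 Hepes buffer, after 15 min compound preincubation.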
Rango complex inh = Rango-importin beta binding inhibition; Q14974; Rango CFP/YFP FRET sensor + importin beta, 45 min; Potency, µM (highest dose often 92.2 µM), without a hit: at the highest dose inhibition of complex formation; 340,000 tested, 0.031% active; AID 540263;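 further: 0% = DMSO wells and 100% = buffer wells lacking importin beta; nearly all actives have a fitted effect of over 15% in size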
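FRET biosensor Rango (snurportin 1 IBB between N-terminal EYFP and C-terminal Cerulean), 50 nM in PBS/1 mM DTT/0.02% Tween-20/0.1% BSA, preincubated 5 min RT with compound; 0.125 microM importin beta added, 45 min RT, CFP/YFP FRET ratio read.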
TDP1 inh = inhibitors of human tyrosyl-DNA phosphodiesterase TDP1 | Q9NUW8 | recombinant TDP1, AlphaScreen DNA substrate cleavage | Potency, µM (titrated, usually from 130 µM), for inactives: top-dose activity change, negative = inhibition, hits mostly inhibitors | 350,000 tested, 0.28% active | AID 485290; active means well fitted curve in the direction sought with a large enough effect; inconclusive means small, poorly fitted or top-dose-only effect, or another doubt; inactive means no such curve, though single readings can be large; an effect the other way counts as inactive or inconclusive; further: on the % scale 0 is the no-effect control and ±100 the full control effect; nearly all actives have a fitted effect of over 40% in size
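Compounds were preincubated with Tdp1 (1 nM final) for 15 min at room temperature before substrate (15 nM final) started a 5 min reaction; beads (10 ug/ml final) were then added for 10 min before AlphaScreen detection.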
* = called active by the depositor; ? = inconclusive; / = no result shown; [ ] = another dose, or the depositor's remark. An excerpt weighted towards active compounds, which were near 2.4% of everything screened. Unless noted, the call rests on the fitted dose curve. Potency means the concentration at half of the fitted maximal effect.

SMILES	ClpP mod	PTAP TSG101 blk	Rango dissoc inh	ALOX12 inh	Rango complex inh	TDP1 inh
COc1ccc(CNC(=O)c2cc3c(=O)n(C)c4ccccc4c3n2C)cc1	-10%	/	/	-12%	/	9%
COCCCN(C)Cc1sccc1C	/	/	/	36%	/	/
COCCNC(=O)[C@@H](C)C1CC[C@@]2(C)Cc3sc(NC(=O)CN(C)C)nc3[C@@H](C)[C@@H]2[C@H]1O (stereo partly specified)	/	/	/	9%	/	/
CC1=C[C@@H](CNCc2ccccc2)[C@H](C(C)C)C[C@H]1Cc1nc2c(C)cccc2[nH]1	/	/	/	63µM*	/	/
COc1ccccc1-c1nnc(SC2CCc3ccccc3NC2=O)s1 (stereo unspecified)	22µM*	-7%	-4%	-45%	3%	2%
O=C(Cc1scnc1-c1cccs1)NCc1ccccc1Cl	/	/	/	-7%	/	/
S=C(NCc1ccc(Cl)cc1)Nc1ccc(Br)cn1	/	/	/	4.5µM*	/	/
O=C(NC(=S)NCC1CCCO1)c1ccc(Cl)cc1 (stereo unspecified)	-5%	0%	3%	40µM*	-2%	0%
Cc1c(Cl)cccc1NC(=O)c1nn(Cc2ccccc2)c(=O)c2ccccc12	/	/	/	9%	/	/
COCCNC(=S)NN=C1CCCCC1	?	-2%	-17%	-5%	?	-8%
CN(C)c1ccc(NC(=S)N[C@H]2CO[C@H]3[C@@H]2OC[C@H]3OC(=O)Nc2cccc3ccccc23)cc1	/	/	/	11%	/	/
O=C(NCCCn1ccnc1)c1ccc(-c2ccccc2)cc1	-1%	-1%	0%	6%	-3%	/
C/C(=N\NC(=S)NCc1ccccc1)c1ccc2ccccc2c1	-4%	-1%	-1%	45µM*	0%	10%
COc1ccc2[nH]c(=O)c(CNc3ccccc3)cc2c1	16µM*	0%	?	?	?	-3%
O=C(CC1=C2CCCCC2NC1=O)NC1CCCCC1 (stereo unspecified)	/	/	/	17%	/	/
FC(F)(F)c1ccc(=S)[nH]c1	/	/	/	5µM*	/	/
O=C1Nc2ccccc2/C1=C\C(=O)c1ccccc1	1%	1%	-12%	?	1%	/
COc1ccccc1C1/C(=C(/O)c2ccccc2)C(=O)C(=O)N1CC(C)O (stereo unspecified)	0%	-1%	4%	3.5µM*	-1%	0%
CCCCS(=O)(=O)Nc1ccc2ncn(C)c(=O)c2c1	32µM*	-1%	0%	4%	0%	4%
CCOC(=O)C(C)Sc1nnc(CSc2ncccn2)n1-c1ccc(F)cc1 (stereo unspecified)	/	/	/	-18%	/	/
CC(C)c1nncn1C1CCN(S(=O)(=O)c2ccc(F)cc2F)CC1	/	/	/	34%	/	/
COc1ccc(CSC(=S)NNc2ccccc2)cc1	0%	/	/	22µM*	/	/
CCN(CC)CCN1C(=O)c2ccccc2NC1c1ccc(Br)cc1 (stereo unspecified)	/	-5%	7%	?	-1%	5%
CC(=O)c1c(N2CCN(Cc3ccccc3)CC2)[nH]c(-c2ccccc2)nc1=S	1%	4%	10%	40µM*	3%	10%
Nc1nc(-c2ccccc2)cn1N	-1%	-2%	21µM*	43%	?	7%
SMILES	ClpP mod	PTAP TSG101 blk	Rango dissoc inh	ALOX12 inh	Rango complex inh	TDP1 inh
COc1ccc(C2C(C#N)=C(N)Oc3cc(O)ccc32)cc1Cl (stereo unspecified)	-2%	-3%	?	32µM*	?	/
CC(C)Cn1cc(C(=O)N2CCOCC2)c2c3ccccc3n(C)c2c1=O	16µM*	-1%	-8%	11%	-3%	3%
CCOC(=O)N1CCN(S(=O)(=O)c2ccc(C(=O)Nc3nc4ccc(F)cc4s3)cc2)CC1	6%	0%	-10%	-7%	0%	0%
O=C(Cn1nnc2ccccc21)N1CCCCC1	0%	-2%	1%	4%	-1%	4%
COc1ccc(C(=O)OCC(=O)NCc2ccco2)cc1OC	-19%	-1%	-13%	11%	0%	40µM*
O=C(O)CCS(=O)(=O)c1nc(-c2cccs2)cc(C(F)(F)F)n1	14µM*	-12%	-2%	-19%	6%	6%
O=C(c1ccc(S(=O)(=O)N2CCCCCC2)cc1)N1CCN(c2ccccn2)CC1	0%	-4%	-2%	-2%	-7%	7%
CCC(=O)NC1=C(C#N)C2(CCCC2)Cc2ccccc21	32µM*	-5%	7%	4%	-1%	4%
Cc1ccccc1[C@H]1C[C@@H](O)[C@@H](O)[C@@H]1NC(=O)c1nc2ccccc2s1	/	/	/	45µM*	/	/
COCC(=O)N[C@H]1C[C@@H](Cc2cc(-c3ccc(OC)cc3)on2)C1(C)C	/	/	/	3%[176 µM]	/	/
CCn1c(=O)c2ccccc2n(CC(=O)Nc2ccc(-c3cccc(C(F)(F)F)c3)cc2)c1=O	/	/	/	-58%	/	/
Cn1ncc([N+](=O)[O-])c1C(=O)Nc1ccccc1C(=O)O	/	-4%	-9%	1%	0%	/
O=C1NC2(CCN(CC3CCCC3)CC2)Oc2ccccc21	/	/	/	25µM*	/	/
Cc1nc2ccc3[nH]c(C)c(C)c3c2s1	/	/	/	4%	/	/
O=C(COC(=O)/C=C/c1ccc(Br)o1)Nc1ccccc1F	/	/	/	/	/	16µM*
Cc1ccc2c(N)c(C#N)sc2n1	-5%	-2%	-15%	0%	0%	-2%
Cc1ccccc1NC(=O)NCC1CCCO1 (stereo unspecified)	28µM*	-4%	-1%	459%	2%	3%
COc1cc(/C=N/N2CCN(c3ccccc3OC)CC2)ccc1OC(C)=O	28µM*	0%	-3%	29%	-1%	/
Cc1oc2cc(OCC(=O)Nc3nccs3)ccc2c(=O)c1-c1ccccc1	/	/	/	-2%	/	/
COc1ccc(-c2cc(C(F)(F)F)nc(SCC(=O)NCc3ccc(OC)c(OC)c3)n2)cc1	-8%	/	/	-11%	/	4%
Cc1cc(C)c(C)c(S(=O)(=O)Nc2ccccc2C(=O)NCCCn2ccnc2)c1C	35µM*	-3%	-3%	4%	4%	9%
Cc1[nH]c(=O)c(C#N)c2c1COC(C)(C)C2	/	-5%	13%	/	3%	0%
CCOCc1nnc(NC(=O)CSc2ccccc2)s1	3%	-4%	10%	?	-4%	-3%
COc1ccc(CN2CCCC(C(=O)N3CCCCC3)C2)cc1OC (stereo unspecified)	1%	0%	-15%	-21%	0%	/
O=C(Nc1cccc2ccccc12)O[C@@H]1CO[C@H]2[C@@H]1OC[C@@H]2NC(=S)Nc1cccc2ccccc12	/	/	/	50µM*	/	/
